NOD2-RIPK2 inh: inhibitors of human NOD2-RIPK2 interaction; O43353; CHO BLA complementation NOD2-RIPK2, CCF4 ratio; inhibition, % at 4.98 µM; 0.38% of 360,000 active; AID 624267; in the data active means inhibition above about 21%
TLR9-MyD88 inh: blocks human TLR9 binding to MyD88; Q9NR96+Q99836; inhibition, % at 4.98 µM; 0.21% of 340,000 active; CHO BLA complementation TLR9-MyD88, CCF4 FRET ratio;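 active means inhibition above the mean over all tested compounds plus 3 SD, cut at about 21% in these data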
Target sequence (Q99836 whole entry, looked up): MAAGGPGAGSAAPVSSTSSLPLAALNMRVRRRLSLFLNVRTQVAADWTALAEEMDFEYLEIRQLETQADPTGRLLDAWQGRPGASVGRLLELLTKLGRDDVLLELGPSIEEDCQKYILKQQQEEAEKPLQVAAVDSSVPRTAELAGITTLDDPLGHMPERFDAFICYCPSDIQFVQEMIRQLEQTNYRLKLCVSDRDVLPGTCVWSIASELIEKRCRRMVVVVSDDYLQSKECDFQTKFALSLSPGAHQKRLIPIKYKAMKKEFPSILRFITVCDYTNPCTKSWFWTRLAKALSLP
Target sequence (Q9NR96 whole entry, looked up): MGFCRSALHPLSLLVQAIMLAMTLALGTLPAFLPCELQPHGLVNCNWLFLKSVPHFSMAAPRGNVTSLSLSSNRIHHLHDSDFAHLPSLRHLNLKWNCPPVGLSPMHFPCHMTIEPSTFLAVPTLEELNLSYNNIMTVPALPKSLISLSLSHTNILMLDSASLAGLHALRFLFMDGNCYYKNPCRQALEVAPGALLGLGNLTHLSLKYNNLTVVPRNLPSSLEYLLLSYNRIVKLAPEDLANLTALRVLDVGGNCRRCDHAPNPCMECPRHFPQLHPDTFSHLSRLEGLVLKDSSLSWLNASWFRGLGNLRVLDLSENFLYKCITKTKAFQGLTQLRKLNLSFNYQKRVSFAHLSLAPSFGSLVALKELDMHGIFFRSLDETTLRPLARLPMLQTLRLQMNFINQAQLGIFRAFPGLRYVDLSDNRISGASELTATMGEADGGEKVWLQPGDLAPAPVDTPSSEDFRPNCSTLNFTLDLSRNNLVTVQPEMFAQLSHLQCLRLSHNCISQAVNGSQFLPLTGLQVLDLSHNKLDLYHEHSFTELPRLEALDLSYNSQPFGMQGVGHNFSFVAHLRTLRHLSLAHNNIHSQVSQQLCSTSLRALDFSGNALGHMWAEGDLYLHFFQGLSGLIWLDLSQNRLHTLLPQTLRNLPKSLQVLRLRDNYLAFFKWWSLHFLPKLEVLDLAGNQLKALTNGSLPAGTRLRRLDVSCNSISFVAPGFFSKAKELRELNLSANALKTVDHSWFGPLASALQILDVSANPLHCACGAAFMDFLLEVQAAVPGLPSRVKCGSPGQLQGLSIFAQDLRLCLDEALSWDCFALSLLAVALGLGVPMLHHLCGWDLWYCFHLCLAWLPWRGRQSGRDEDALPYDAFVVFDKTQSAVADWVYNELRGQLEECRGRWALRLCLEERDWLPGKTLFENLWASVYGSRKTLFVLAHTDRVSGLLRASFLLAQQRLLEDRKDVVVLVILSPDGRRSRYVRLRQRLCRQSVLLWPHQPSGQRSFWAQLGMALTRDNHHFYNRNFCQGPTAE
ABCB6 inh 2: inhibitors of human ABC transporter ABCB6 | Q9NP58 | K562-ABCB6 porphyrin accumulation, flow cytometry, 1 h; active compounds read low | fluorescence ratio to DMSO, % at 10 µM | 0.19% of 360,000 active | AID 602162;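 active means fluorescence ratio to DMSO below 75%, the collection mean minus 3 SD; inconclusive means too few cells collected in the well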;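 further: signal is porphyrin accumulated inside mitochondria; lower ratio means ABCB6 inhibition with less porphyrin fluorescence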
TLR4-MyD88 BLA: blocks binding of human TLR4 to MyD88; HeLa CL3-4 TLR4/MyD88 BLA complementation, FRET ratio; AID 861; 0.18% of 200,000 active; inhibition, % at 8.4 µM; in the data active means inhibition above about 25%
Myeloid diff 2: compounds promoting myeloid differentiation; ER-HoxA9 myeloid progenitors, lysozyme-GFP differentiation, flow cytometry; calls only at 10 µM; 1% of 360,000 active; AID 624256;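 active means normalized GFP-positive differentiation at or above the plate's own cutoff, the solvent-only control mean plus 3 SD; inconclusive means no clear call, values can overlap the other calls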;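 further: cells exposed to compound for four days before flow analysis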
Myeloid diff: compounds promoting myeloid differentiation. 2% of 2,300 active. shares compounds with Myeloid diff 2. calls only. ER-HoxA9 myeloid progenitors, GFP/Mac1 double-positive flow;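 active means share of green or green-and-red cells above 9 and 9% in run 1 or 4 and 3% in run 2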
GFP autofluor: flagged as fluorescent in myeloid differentiation counter-screen. shares compounds with Myeloid diff 2. ER-HoxA9 myeloid progenitors, no estrogen, GFP autofluorescence flow cytometry; vehicle wells 0%, positive control 100%. fluorescence response, % (no concentration beside the values). 7.4% of 2,300 active. AID 651707;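 active means over 5% cells positive for green fluorescent reporter, or over 2% positive for both it and APC stain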
NOD2-RIPK2 conf: confirmation of human NOD2-RIPK2 interaction inhibitors. 70% of 1,200 active. AID 624370. CHO cells, NOD2-RIPK2 BLA complementation, CCF4 FRET. inhibition, % at 4.98 µM. shares compounds with NOD2-RIPK2 inh;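 active means mean inhibition across replicates above a set limit taken from the earlier primary screen, cut at about 21% in these data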
BLA counter: NOD2-RIPK2 counterscreen BLA reporter activity; CHO BLA reporter, CCF4 FRET ratio; 57% of 1,200 active; inhibition, % at 4.98 µM; shares compounds with NOD2-RIPK2 inh;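 active means mean inhibition above the low-control mean inhibition plus three low-control SD, cut at about 11% in these data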
Each line names hits and unclear results; the compound was inactive in the other large screens (follow-up assays come after a bar, where shown). Compounds with a hit are over-represented: about 1.7% of the library has one in this group of screens.

CC(Oc1ccccc1)C(=O)Nc1nnc(S(=O)(=O)Nc2ccccc2)s1 (centres undefined)	none (no result: TLR4-MyD88 BLA)
O/C=c1\ccc2cccc3nc(C(F)(F)F)nc1c23	none (no result: TLR4-MyD88 BLA) | Myeloid diff inactive | GFP autofluor inactive
Cc1nn(C)c(N)c1[N+](=O)[O-]	none (no result: TLR4-MyD88 BLA)
COc1ccc(C2N(c3ccc(C)cc3)CCN2c2ccc(C)cc2)cc1O	none | Myeloid diff inactive | GFP autofluor inactive
CCCn1cc(CN2CCc3ccc(NC(=O)C4CCCO4)cc3C2)c(C)n1 (centres undefined)	none (no result: TLR4-MyD88 BLA)
CC1=C(C(=O)O)N2C(=O)C(NC(=O)c3nn(C)c(C)c3Cl)C2SC1 (centres undefined)	none | Myeloid diff inactive | GFP autofluor inactive
Cc1ccc(S(=O)(=O)N(C)CC(=O)N2CCCc3ccccc32)cc1	none
O=C(O)CCCN1C(=O)/C(=C/c2ccncc2)SC1=S	none (no result: TLR4-MyD88 BLA)
CCn1c2ccccc2c2cc(N=C3SC(CC(=O)Nc4ccccc4OC)C(=O)N3C)ccc21 (centres undefined)	Myeloid diff 2 active | Myeloid diff inactive | GFP autofluor inactive
CCc1c(C)nc2ncnn2c1NC1CCCc2ccccc21 (centres undefined)	none | Myeloid diff inactive | GFP autofluor inactive
Cc1cccc(C)c1-n1nnnc1S(=O)(=O)Cc1ccccc1Cl	none | Myeloid diff inactive | GFP autofluor inactive
CCOc1ccccc1N(CC(=O)NC1CCCCC1)S(=O)(=O)c1ccc(C)cc1	Myeloid diff 2 active (no result: TLR4-MyD88 BLA) | Myeloid diff inactive | GFP autofluor inactive
CCn1c(SCC(N)=O)nc2cc(S(=O)(=O)N3CCOCC3)ccc21	none
COc1ccc(-n2c(=O)c(CCC(=O)N3CCN(c4ccccc4O)CC3)nc3ccccc32)cc1	none (no result: TLR4-MyD88 BLA) | Myeloid diff inactive | GFP autofluor 6.7
O=C(CSc1nnc2scc(-c3ccccc3)n12)N1CCCc2ccccc21	none | Myeloid diff inactive | GFP autofluor inactive
CCOP(=O)(OCC)C(NC(=O)Nc1ccc(C)cc1)C(N)=O (centres undefined)	Myeloid diff 2 active (no result: TLR9-MyD88 inh, TLR4-MyD88 BLA) | Myeloid diff inactive | GFP autofluor inactive
C[C@H](CO)N1C[C@H](C)[C@@H](CN(C)CC2CCCCC2)Oc2ccc(NC(=O)Cn3cnnn3)cc2C1=O	none (no result: TLR4-MyD88 BLA)
CN(Cc1ccc(F)cc1)C(=O)c1ccc(NC(=O)CC2SC(N3CCCC3)=NC2=O)cc1 (centres undefined)	none (no result: TLR4-MyD88 BLA)
Cc1ccc(C)n1NC(=O)c1ccccc1	none
CCN1C(=NCCCOC(C)C)N[C@@H](CCc2ccccc2)[C@H](C(=O)NCCCOC(C)C)[C@H]1C	none (no result: TLR4-MyD88 BLA)
O=C(CCS(=O)(=O)c1cc2c(cc1Cl)NC(=O)CO2)NCCc1ccccc1	none (no result: TLR4-MyD88 BLA)
COc1ccc(N2C(=O)CN=C2Nc2nc(C)cc(C)n2)cc1OC	Myeloid diff 2 active | Myeloid diff inactive | GFP autofluor inactive
CC(O)C(NS(=O)(=O)c1ccc(Cl)cc1)C(=O)OCCOc1ccc(F)cc1 (centres undefined)	none (no result: TLR4-MyD88 BLA)
Cc1ccc2nc(NC(=O)C3=NN(c4ccccc4)C(=O)CC3)sc2c1	none
O=CNc1ccc2c3c(cccc13)-c1ccccc1-2	NOD2-RIPK2 inh 29, Myeloid diff 2 active (no result: TLR4-MyD88 BLA) | Myeloid diff inactive | GFP autofluor inactive | NOD2-RIPK2 conf 24 | BLA counter 38
COc1ccc(Cl)cc1NC(=O)COC(=O)C1CC(=O)N(Cc2ccccc2)C1 (centres undefined)	none (no result: TLR4-MyD88 BLA)
CC(=O)c1ccc(NC(=O)[C@@H]2CCCN2C2=NS(=O)(=O)c3ccccc32)cc1	none (no result: TLR4-MyD88 BLA)
CCCc1nc2c3ccccc3ccn2c1Cc1ccc(OC)cc1C	Myeloid diff 2 active (no result: TLR9-MyD88 inh, TLR4-MyD88 BLA) | Myeloid diff active | GFP autofluor inactive
CCC(=S)/C=C1\Sc2ccccc2N1CCCS(=O)(=O)O	none | Myeloid diff inactive | GFP autofluor inactive
COc1ccccc1CNC(=O)CSc1ccsc1[N+](=O)[O-]	none | Myeloid diff inactive | GFP autofluor inactive
CCOC(=O)c1c(NC(=S)Nc2ccc(Cl)cc2)sc2c1CCN(C)C2	Myeloid diff 2 active | Myeloid diff inactive | GFP autofluor 47
Cc1cc(O)ccc1N/C=C(\C#N)c1nc2ccccc2o1	none
Cc1nc(NC(=O)c2ccccc2)sc1-c1cc(C(=O)O)nn1Cc1ccccc1	none (no result: TLR4-MyD88 BLA)
CCCCCn1c2c(c(=N)c3ccccc31)CCC2	none (no result: TLR4-MyD88 BLA)
Cc1ccc(-c2cc3ccccc3nc2N)cc1	none (no result: TLR4-MyD88 BLA)
CCC(C)(C)NC(=O)CN(C(=O)CCC(=O)Nc1nccs1)c1ccc(C)cc1	none (no result: TLR4-MyD88 BLA)
COc1ccc(NC(=O)c2ccccc2-c2ccccc2)c(C)c1	none
O=Cc1sc(Nc2ccccc2)nc1Cl	Myeloid diff 2 active | Myeloid diff inactive | GFP autofluor 51.7
Nc1ccc2nn(-c3ccccc3)nc2c1	none | Myeloid diff inactive | GFP autofluor inactive
O=C(O)c1cccc(Sc2cc(Cl)ccc2C(=O)O)c1	none (no result: TLR4-MyD88 BLA)
Cc1ccccc1SCCNC(=O)c1ccccc1Br	none
CC1CN(S(=O)(=O)c2ccc(C(=O)Nc3nnc(-c4ccco4)o3)cc2)CC(C)O1 (centres undefined)	none
O=C(c1cccs1)N1C[C@@H](n2cc(-c3ccc(F)cc3)nn2)[C@H](O)C[C@@H]1c1ccc(Cl)cc1	none (no result: TLR4-MyD88 BLA) | Myeloid diff inactive | GFP autofluor inactive
Cc1ccc(-c2nn3c(C)nnc3s2)cc1NC(=O)CSc1ccc(Cl)cc1	Myeloid diff 2 active | Myeloid diff active | GFP autofluor inactive
Cc1c(C)c2c(OCC(=O)N[C@@H](Cc3ccccc3)C(=O)O)cc3c(c2oc1=O)CCC(C)(C)O3	none (no result: TLR4-MyD88 BLA) | Myeloid diff inactive | GFP autofluor inactive
CC1CCN(C(=O)c2cc(-c3ccco3)on2)CC1	none (no result: TLR4-MyD88 BLA)
COc1ccc(N(C(C)C(=O)Nc2cccnc2)S(C)(=O)=O)cc1 (centres undefined)	none
Cn1cc(S(=O)(=O)CC(=O)Nc2ccc3c(c2)OCCO3)c2ccccc21	none
CC(C)CNC(=O)NC(=O)COc1ncnc2sccc12	Myeloid diff 2 active | Myeloid diff inactive | GFP autofluor inactive
Cc1nn(C)c(Sc2ccccc2N)c1[N+](=O)[O-]	none | Myeloid diff inactive | GFP autofluor inactive
COc1ccc(C(=O)O)cc1S(=O)(=O)N1CCN(Cc2ccc3c(c2)OCO3)CC1	none (no result: TLR4-MyD88 BLA) | Myeloid diff inactive | GFP autofluor inactive
CC1CCC(=NO)C(=NO)C1 (centres undefined)	none (no result: TLR4-MyD88 BLA)
CCOc1ccccc1-n1c(SCC(=O)N(C(C)C)C(C)C)nnc1-c1cccnc1	none | Myeloid diff inactive | GFP autofluor inactive
